Experimental data reported in PubChem BioAssay.
Active and inactive are the calls of the source.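 How the source made its calls, unless noted: active means fluorescence slope higher than the sample average by over 3 SD (cut at about -0.22 in these data, passing the limit was not always enough); inactive means the rest.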

Tests used:
[1] = inhibitors of E-selectin induction by TNFa, primary screen, imaging, HUVEC, immunofluorescence, MLSMR starter and 10KST1 sets (AID 487;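 active means visually confirmed hit in the image check and inhibition above 20%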;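 on inhibition: signal is fraction of cell area covered by stained E-selectin grains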;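 on nuclei count: 100% = median nuclei count of all wells on the same plate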); conditions: HUVEC TNFalpha-induced E-selectin immunofluorescence imaging, at 2 µM; inhibition: stronger effect = higher value; nuclei count: measured here: cell number, toxicity
[2] = DUSP6 inhibitors restoring Erk phosphorylation by chemical complementation, primary imaging in DUSP6-transfected HeLa (AID 609;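 active means compounds giving at least 50% inhibition in the cell-based MKP-3 phosphatase rescue imaging test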;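 on inhibition: phospho-Erk level distribution per well compared with pooled transfected vehicle control wells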); conditions: HeLa MKP-3 transfected, phospho-Erk imaging KS statistic, at 10 µM, cells stimulated with TPA for 15 min
[3] = target: Dual specificity protein phosphatase 6 (Homo sapiens) (UniProt Q16828); experiment: as above; conditions: HeLa MKP-3 transfected, phospho-Erk imaging KS statistic; at 10 µM; stronger effect = higher value; cells stimulated with TPA for 15 min
[4] = target: Voltage-gated potassium channel subunit beta-2 (Rattus norvegicus) (UniProt P62483); experiment: KvBeta enzyme negative modulators, primary screen, biochemical, NADPH fluorescence (AID 622); conditions: recombinant KvBeta, 4-cyanobenzaldehyde reduction, at 10 µM, stronger effect = higher value;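 further: slope of raw intensity against log time taken from 70 to 1610 s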
[5] = target: Voltage-gated potassium channel subunit beta-2 (Rattus norvegicus) (UniProt P62483); experiment: KvBeta positive modulators, primary screen, biochemical, NADPH fluorescence (AID 623;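 active means NADPH fluorescence slope more negative than the mean of all samples by about 3 SD, 99.7% confidence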;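 further: fluorescence intensity change per second fitted from 20 to 320 s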); conditions: Recombinant KvBeta, NADPH fluorescence decrease slope, 10 min; at 10 µM; stronger effect = lower value
[6] = target: Muscarinic acetylcholine receptor M4 (Homo sapiens) (UniProt P08173); experiment: compounds altering M4/GIRK thallium flux, either direction, primary screen, M4 allosteric agonist project, cell-based, HEK293 M4/GIRK, BTC-AM (AID 625;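 active means fluorescence slope after compound addition differing from the mean of all tested samples at 99.7% confidence, mostly higher but some lower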;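 further: thallium influx through GIRK channels coupled to M4 in HEK293 cells with BTC-AM dye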); conditions: at 10 µM, actives lie on both sides
[7] = inhibitors of larval lipid processing in zebrafish, primary screen, whole organism, PED6 fluorescence, gall bladder and intestine (AID 686;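 active means a full or partial loss of lipid-probe fluorescence in the fish gall bladder, intestine or both, judged by eye; inactive means no fluorescence loss, or compound toxic to the fish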;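 further: larvae 5 to 7 days old with five fish per well; signal comes from phospholipase A2 cleavage of quenched PED6 carried via bile; overnight exposure to compound and PED6 before scoring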); conditions: Zebrafish larvae PED6 lipid processing, fluorescence scoring; screened at 20 µM (by protocol)
[8] = inhibitors of Chlamydomonas gravitaxis, primary screen, whole organism, Chlamydomonas reinhardtii, WT vs cilia-less mutant, absorbance, 96-well (AID 463189;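 active means inhibition at or above 50% relative to wild type and mutant plate controls; inactive means inhibition below 50%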;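 further: 0% = wild type cc124 cells in DMSO and 100% = ciliumless bld1 mutant cells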); conditions: OD600 absorbance, 2 days, at 10 µM, stronger effect = higher value
[9] = target: Alpha-2C adrenergic receptor (Homo sapiens) (UniProt P18825); experiment: modulators of alpha2C/GIRK thallium flux, primary screen, cell-based, HEK293 alpha2C/GIRK1/2 (AID 624;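 active means fluorescence slope after compound addition differing from the mean of all screened samples at 99.7% confidence, in either direction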;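 further: slope of fluorescence ratio to pre-addition baseline per second over 15 to 24 s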); conditions: thallium flux BTC fluorescence, at 10 µM, actives lie on both sides
[10] = inhibitors of Sendai virus-induced IRF3 signaling, primary screen, TLR/RLR signaling modifier project, cell-based, Sendai virus stimulus, luciferase, 10K MLSCN set (AID 602276;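 active means inhibition at or above 50% at 10 µM; inactive means inhibition below 50%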;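 further: firefly luciferase from ISG56 promoter only with Renilla not read in this screen; 0% = Sendai virus plus DMSO and 100% = medium plus DMSO without virus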); conditions: HEK293 RL24 IRF3 luciferase reporter, at 10 µM, stronger effect = higher value
[11] = inhibitors of poly I:C-induced TLR3 signaling, primary screen, cell-based, poly I:C stimulus, luciferase, 10K MLSCN set (AID 602277;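 active means inhibition of the reporter signal at or above 50%; inactive means inhibition below 50%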); conditions: HEK293-TLR3 RL24 IRF3 luciferase reporter, at 10 µM, stronger effect = higher value
[12] = inhibitors of mutant huntingtin aggregation, primary screen, imaging, exon1htt(103Q)mCFP cells, high-content imaging (AID 483;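 active means visual image review flags a hit and inhibition of aggregation exceeds 20%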;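 further: compound exposure lasted 3 days before fixation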;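 on nuclei count: percent of the per-plate median nuclei count of sample wells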); conditions: exon1htt(103Q)mCFP cell line, aggregate imaging, at 2 µM; inhibition of aggregation: stronger effect = higher value; nuclei count: measured here: cell count, toxicity
[13] = measured here: cell density z-score
[14] = measured here: nuclear c-Myc green intensity z-score
[15] = measured here: nuclear pErk red intensity z-score, stronger effect = higher value

Muscarinic acetylcholine receptor M4 (Homo sapiens), sequence (P08173 whole entry, looked up): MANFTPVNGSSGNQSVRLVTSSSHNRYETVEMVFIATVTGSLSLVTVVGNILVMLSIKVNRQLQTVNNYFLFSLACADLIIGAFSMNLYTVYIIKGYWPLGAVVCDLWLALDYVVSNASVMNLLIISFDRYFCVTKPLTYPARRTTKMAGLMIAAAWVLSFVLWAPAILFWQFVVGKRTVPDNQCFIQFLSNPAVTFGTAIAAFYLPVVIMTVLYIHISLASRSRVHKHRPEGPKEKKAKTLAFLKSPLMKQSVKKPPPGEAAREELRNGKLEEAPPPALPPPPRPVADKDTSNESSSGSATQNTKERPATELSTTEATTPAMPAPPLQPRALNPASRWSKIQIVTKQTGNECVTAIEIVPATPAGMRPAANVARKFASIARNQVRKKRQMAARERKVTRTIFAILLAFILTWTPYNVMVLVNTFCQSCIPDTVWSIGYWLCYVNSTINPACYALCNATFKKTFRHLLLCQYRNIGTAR
Dual specificity protein phosphatase 6 (Homo sapiens), sequence (Q16828 whole entry, looked up): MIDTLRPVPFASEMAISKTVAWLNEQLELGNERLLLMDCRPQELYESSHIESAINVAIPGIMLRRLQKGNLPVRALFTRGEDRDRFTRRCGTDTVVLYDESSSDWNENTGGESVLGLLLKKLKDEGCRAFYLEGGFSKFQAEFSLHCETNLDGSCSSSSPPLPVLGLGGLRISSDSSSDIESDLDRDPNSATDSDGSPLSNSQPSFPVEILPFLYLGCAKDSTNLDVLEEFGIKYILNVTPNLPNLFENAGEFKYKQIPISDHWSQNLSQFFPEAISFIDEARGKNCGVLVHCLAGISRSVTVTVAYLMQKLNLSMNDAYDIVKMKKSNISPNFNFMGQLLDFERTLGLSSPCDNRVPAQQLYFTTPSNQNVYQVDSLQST
Voltage-gated potassium channel subunit beta-2 (Rattus norvegicus), sequence (P62483 whole entry, looked up): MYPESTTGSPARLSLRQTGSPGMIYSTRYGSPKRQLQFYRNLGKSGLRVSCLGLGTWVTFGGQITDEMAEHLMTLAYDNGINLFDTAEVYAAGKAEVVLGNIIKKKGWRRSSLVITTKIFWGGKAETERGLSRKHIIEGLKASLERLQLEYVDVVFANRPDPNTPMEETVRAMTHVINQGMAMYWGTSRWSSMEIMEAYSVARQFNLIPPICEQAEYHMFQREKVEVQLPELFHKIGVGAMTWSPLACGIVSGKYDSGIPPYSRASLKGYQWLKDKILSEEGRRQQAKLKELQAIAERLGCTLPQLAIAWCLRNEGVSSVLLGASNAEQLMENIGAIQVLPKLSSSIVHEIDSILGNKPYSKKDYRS
Alpha-2C adrenergic receptor (Homo sapiens), sequence (P18825 whole entry, looked up): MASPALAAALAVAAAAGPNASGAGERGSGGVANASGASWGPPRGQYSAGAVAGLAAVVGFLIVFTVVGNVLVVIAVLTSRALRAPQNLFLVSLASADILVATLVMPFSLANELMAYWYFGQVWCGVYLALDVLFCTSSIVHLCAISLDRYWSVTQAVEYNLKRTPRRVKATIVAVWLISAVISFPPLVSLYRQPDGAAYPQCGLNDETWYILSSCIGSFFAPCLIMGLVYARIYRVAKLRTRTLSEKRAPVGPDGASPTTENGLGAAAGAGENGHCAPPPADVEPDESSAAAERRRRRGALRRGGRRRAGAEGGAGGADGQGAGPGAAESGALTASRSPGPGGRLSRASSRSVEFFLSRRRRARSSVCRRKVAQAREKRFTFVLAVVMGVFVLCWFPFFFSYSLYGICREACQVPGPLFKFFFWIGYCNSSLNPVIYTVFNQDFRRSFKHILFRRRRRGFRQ

| Compound | inhibition [1] | nuclei count [1] | z-score [2, 13] | z-score [2, 14] | z-score [2, 15] | inhibition [3] | fluorescence slope [4] | NADPH fluorescence slope [5] | fluorescence slope [6] | outcome [7] | inhibition [8] | slope [9] | inhibition [10] | inhibition [11] | inhibition of aggregation [12] | nuclei count [12] |
| --- | --- | --- | --- | --- | --- | --- | --- | --- | --- | --- | --- | --- | --- | --- | --- | --- |
| O=C(CCN1CCc2ccccc21)c1ccc2c(c1)OCCO2 | -46.2% (inactive) | 144% | -0.121 | -0.0206 | -0.911 | -0.159% (inactive) | -0.436 (inactive) | -2.2e-05 (inactive) | 0.00393 (inactive) | inactive | 3.69% (inactive) |  |  |  |  |  |
| CCCOc1cccc(CN2CCCCC2c2cccnc2)c1 (stereo not drawn) | -33.4% (inactive) | 153% | 0.13 | 0.714 | -0.468 | 5.57% (inactive) | -0.369 (inactive) | 1.8e-06 (inactive) | 0.00674 (inactive) | inactive | -12.9% (inactive) |  |  |  |  |  |
| COCCN(Cc1ccccc1)P(=O)(O)c1ccccc1OCC(=O)O | -21.2% (inactive) | 151% | 1.19 | -1.67 | 0.944 | 15.1% (inactive) | -0.446 (inactive) | -4.4e-05 (inactive) | 0.00543 (inactive) | inactive | 19.2% (inactive) |  |  |  |  |  |
| CC(=O)Oc1oc(-c2ccccc2)nc1/C=N/c1ccccn1 | -20.4% (inactive) | 147% | -0.443 | 1.34 | 0.905 | 7.48% (inactive) | -0.383 (inactive) | -5.8e-05 (inactive) | 0.00577 (inactive) | inactive | -3.91% (inactive) |  |  |  |  |  |
| COc1ccc(C(=O)C2CCCCC2=O)cc1 (stereo not drawn) | 43.3% (inactive) | 127% | -0.682 | -0.8 | 1.6 | -2.07% (inactive) | -0.407 (inactive) | -7e-05 (inactive) | 0.00364 (inactive) | inactive | 20% (inactive) |  |  |  |  |  |
| COc1cc(C(=O)Nc2ccccn2)cc(OC)c1OC | -234% (inactive) | 165% | -0.193 | -1.03 | 0.79 | -2.07% (inactive) | -0.398 (inactive) | -5.6e-05 (inactive) | 0.00377 (inactive) | inactive | 6.27% (inactive) |  |  |  |  |  |
| CCC(NC(=O)Nc1nnc(C(F)(F)F)s1)(C(F)(F)F)C(F)(F)F | -242% (inactive) | 141% | 0.851 | -0.831 | 0.704 | 18.4% (inactive) | -0.449 (inactive) | -4.2e-05 (inactive) | 0.00231 (inactive) | inactive; toxic | 9.74% (inactive) |  |  |  |  |  |
| CCOC(=O)c1ccc(NCC(O)COc2ccccc2)cc1 (stereo not drawn) | -60.3% (inactive) | 138% | 1.4 | -0.621 | -0.757 | 3.66% (inactive) | -0.343 (inactive) | -1.2e-05 (inactive) | 0.00673 (inactive) | inactive | 3.53% (inactive) |  |  |  |  |  |
| O=C(NC1CCCCCC1)C1c2ccccc2C(=O)N1Cc1cccnc1 (stereo not drawn) |  |  |  |  |  |  | -0.575 (inactive) | 1.2e-05 (inactive) |  |  |  | 0.00527 (inactive) | 1.87% (inactive) | 17.1% (inactive) |  |  |
| Cc1cccc(-n2ccnc2SCC(=O)Nc2cc(C)on2)c1 |  |  |  |  |  |  | -0.513 (inactive) | 3.9e-06 (inactive) | 0.00505 (inactive) |  |  |  | -19% (inactive) | -43.2% (inactive) |  |  |
| COc1ccc(CNC(=O)COC(=O)c2n[nH]c3ccccc23)cc1OC | -287% (inactive) | 171% |  |  |  |  | -0.382 (inactive) | 1.4e-05 (inactive) |  |  |  | 0.00438 (inactive) | 6.09% (inactive) | -3.54% (inactive) | -22.1% (inactive) | 108% |
| O=C(c1ccc(N2C(=O)C3CC=C(Cl)CC3C2=O)cc1)N1CCCCC1 (stereo not drawn) | -148% (inactive) | 163% | 0.548 | -0.00489 | -2.02 | 15.1% (inactive) | -0.379 (inactive) | -2.5e-05 (inactive) | 0.00666 (inactive) | inactive | -0.983% (inactive) |  |  |  |  |  |
| COc1cc(C)nc(Oc2ccc(=O)[nH]n2)n1 | -34.6% (inactive) | 147% | -0.3 | 1.04 | -1.72 | 5.57% (inactive) | -0.296 (inactive) | -4e-05 (inactive) | 0.00779 (inactive) | inactive | 34.1% (inactive) |  |  |  |  |  |
| Cc1cc(C)cc(N(CC(=O)Nc2cccc(C)n2)S(=O)(=O)c2c(C)noc2C)c1 |  |  |  |  |  |  | -0.598 (inactive) | -3.4e-05 (inactive) |  |  |  | 0.00547 (inactive) | 11.9% (inactive) | 42.2% (inactive) |  |  |
| Cc1cc(C)cc(-n2ccnc2SCC(=O)Nc2ccc3c(c2)OCCO3)c1 |  |  |  |  |  |  | -0.57 (inactive) | -3.9e-05 (inactive) | 0.00517 (inactive) |  |  |  | 1.38% (inactive) | -4.03% (inactive) |  |  |
| C1CCC2=NCCCN2CC1 | -40.2% (inactive) | 99.2% |  |  |  |  | -0.37 (inactive) | 4.2e-05 (inactive) |  |  |  | 0.00592 (inactive) | 10.9% (inactive) | 20.9% (inactive) | 7.9% (inactive) | 102% |
